Source: the supplement of paper PMC9694430

Tests used:
Assay in all cases: thermal shift delta Tm vs DMSO control; higher = stronger stabilization (binding)
Details in all cases: 12.5 µM; protein concentration 2 µM
[1] = test system: LOC_OS01G57100-cb003
Procedure, shortened: (§1)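 Purified, E. coli-expressed rice kinase domain constructs were tested by differential scanning fluorimetry in 96-well plates: 19.5 μl of 2 μM kinase in 100 mM potassium phosphate pH 7.5, 150 mM NaCl, 10% glycerol, 5 × SYPRO Orange, plus compound in DMSO. Fluorescence was read from 25°C to 95°C at 0.05°C/s. Melting temperatures came from Boltzmann fits, and the shift is the triplicate mean relative to protein with DMSO alone.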

[2] = test system: LOC_OS01G60330-cb001
Procedure, shortened: as §1

[3] = test system: LOC_OS01G60700-cb002
Procedure, shortened: as §1

[4] = test system: LOC_OS01G63280-cb003
Procedure, shortened: as §1

[5] = test system: LOC_OS01G67340-cb003
Procedure, shortened: as §1

[6] = test system: LOC_OS01G70970-cb002
Procedure, shortened: as §1

[7] = test system: LOC_OS02G07810-cb001
Procedure, shortened: as §1

[8] = test system: LOC_OS02G08530-cb003
Procedure, shortened: as §1

[9] = test system: LOC_OS02G14120-cb001
Procedure, shortened: as §1

[10] = test system: LOC_OS02G17970-cb001
Procedure, shortened: as §1

| SMILES | thermal shift delta Tm [1] [°C] | thermal shift delta Tm [2] [°C] | thermal shift delta Tm [3] [°C] | thermal shift delta Tm [4] [°C] | thermal shift delta Tm [5] [°C] | thermal shift delta Tm [6] [°C] | thermal shift delta Tm [7] [°C] | thermal shift delta Tm [8] [°C] | thermal shift delta Tm [9] [°C] | thermal shift delta Tm [10] [°C] |
| --- | --- | --- | --- | --- | --- | --- | --- | --- | --- | --- |
| COc1ccc(COc2cc3oc(=O)c4cc(C(C)O)ccc4c3cc2OC)cc1 (stereo not given) [Palomid 529 (P529)] | 2.39 | 1.07 | 1.23 | 0.19 | 0.25 | 0.51 | 0.98 | 1.87 | 1.04 | 0.5 |
| COc1ccc(-c2ccc3ncc4c(c3c2)n(-c2ccc(N3CCNCC3)c(C(F)(F)F)c2)c(=O)n4C)cn1 | 1.82 | 0.66 | 0.68 | 0.17 | 1.43 | 0.41 | 1.67 | 2.04 | 8.11 | 0.58 |
| CNC(=O)c1ccc(Nc2ncc(C(F)(F)F)c(NCc3nccnc3N(C)S(C)(=O)=O)n2)cc1 | 0.61 | 2.42 | 1.41 | 0.96 | 1.45 | 7.62 | 0.24 | 2.72 | 6.02 | 0.65 |
| O=C(NOCCO)c1ccc2cncn2c1Nc1ccc(I)cc1F | 1.19 | -0.56 | 0.86 | 0.2 | -0.68 | -0.05 | 1.14 | 0.47 | -1.25 | 1.62 |
| CN1CCN(c2ccc3nc(-c4c(N)c5c(F)cccc5[nH]c4=O)[nH]c3c2)CC1 [Dovitinib (TKI258) Lactate] | 1.26 | 14.2 | 1.84 | 1.58 | 7.49 | 8.33 | 0.88 | 4.27 | 6.8 | 2 |
| O=C(/C=C/c1ccc2ccccc2n1)c1ccncc1 | 1.22 | 1.35 | 0.05 | 1.12 | 0.62 | 0.59 | 0.02 | 2.02 | 2.08 | 1.05 |
| O=C(NCCCNc1nc(Nc2cccc(NC(=O)N3CCCC3)c2)ncc1I)c1cccs1 | 1.91 | 11.8 | 0.35 | 0.47 | 2.07 | 8.4 | 1.11 | 2.77 | 9.13 | 0.49 |
| C=CC(=O)N1CC[C@@H](Oc2nc(Nc3ccc(N4CCC(N5CCN(C)CC5)CC4)cc3)c(C(N)=O)nc2CC)C1 [Naquotinib(ASP8273)] | 0.96 | 9.41 | 0.02 | 0.22 | 1.05 | 5.67 | -0.78 | 4.36 | 8.5 | 0.57 |
| CCN1CCN(Cc2ccc(C(=O)Nc3ccc(C)c(Oc4ccc5c(c4)CC(=O)N5)c3)cc2C(F)(F)F)CC1 | 2.21 | 1.36 | 1.34 | 0.98 | 1.05 | 0.43 | 1.19 | 0.8 | 0.22 | 1.43 |
| CCCCNc1ncc(-c2ccc(CN3CCOCC3)cn2)c(NC2CCC(O)CC2)n1 (stereo not given) | -0.33 | 8.95 | 0 | -0.12 | 1.86 | 5.72 | 0.1 | 1.9 | 5.78 | 0.44 |
| COc1ccc2c(Oc3ccc(NC(=O)c4c(C)n(CC(C)(C)O)n(-c5ccccc5)c4=O)nc3)ccnc2c1 | 1.79 | 0.76 | 0.86 | 1.14 | 0.79 | 0.65 | 1.3 | 0.98 | 5.4 | 0.76 |
| O=C(O)CCC(=O)Nc1ccc(Br)cn1 [Bikinin] | 3.66 | 0.91 | 0.53 | 0.52 | 0.6 | 0.23 | 0.66 | 0.69 | 0.3 | 0.9 |
| CC1(C)OC(=O)C=C[C@]2(C)[C@H]3CC[C@@]4(C)[C@H](c5ccoc5)OC(=O)[C@H]5O[C@]54[C@]3(C)C(=O)C[C@@H]12 [Obacunone] | 1.14 | 0.6 | 0.14 | 0.26 | 0.19 | 0.13 | 0.27 | 0.44 | 0.92 | 0.03 |
| O=C(O)[C@]1(Cc2cccc(Nc3nccs3)n2)CC[C@@H](Oc2cccc(Cl)c2F)CC1 | 5.7 | 1.72 | -1.18 | 0.43 | 3.34 | 9.45 | 0.53 | 5.62 | 13.5 | 0.24 |
| CN1CCN(S(=O)(=O)c2ccc(-c3cnc(N)c(C(=O)Nc4cccnc4)n3)cc2)CC1 | 1.13 | 1.53 | 1.31 | 0.13 | 0.5 | 1.05 | 0.28 | 1.13 | 2.21 | -0.31 |
| Cc1cn(-c2cc(NC(=O)c3ccc(C)c(Nc4nccc(-c5cccnc5)n4)c3)cc(C(F)(F)F)c2)cn1 [Nilotinib (AMN-107)] | 0.85 | 1.29 | 0.99 | 0.49 | -0.08 | 0.3 | 0.5 | 0.55 | 0.37 | 0.01 |
| CC[C@@](C)(Nc1ccnc(-c2c[nH]c3ncccc23)n1)C(=O)NCC(F)(F)F [Decernotinib (VX-509)] | 2.18 | 0.73 | 0.67 | 0.95 | 0.62 | 0.36 | 0.36 | 0.65 | 5.49 | 0.86 |
| CC1(C)C=Cc2c(ccc3c2OC[C@@H](c2ccc(O)cc2O)C3)O1 [Glabridin] | 0.87 | 2.93 | -0.87 | 3.61 | 0.86 | 1.29 | -0.38 | 0.24 | 0.34 | 0.51 |
| C[C@@H](Oc1ccc2[nH]nc(/C=C/c3cnn(CCO)c3)c2c1)c1c(Cl)cncc1Cl | 2.21 | 7.79 | 0.64 | 7.65 | 12.6 | 12.2 | 0.37 | 5.56 | 15 | -0.09 |
| N#Cc1ccc(-c2c(-c3ncn[nH]3)sc(N3CCOCC3)c2C#N)c(F)c1 | 0.86 | 1.05 | 1.22 | 0.44 | 0.56 | 0.2 | 0.75 | 0.69 | 1.41 | 1.24 |

| SMILES | thermal shift delta Tm [1] [°C] | thermal shift delta Tm [2] [°C] | thermal shift delta Tm [3] [°C] | thermal shift delta Tm [4] [°C] | thermal shift delta Tm [5] [°C] | thermal shift delta Tm [6] [°C] | thermal shift delta Tm [7] [°C] | thermal shift delta Tm [8] [°C] | thermal shift delta Tm [9] [°C] | thermal shift delta Tm [10] [°C] |
| --- | --- | --- | --- | --- | --- | --- | --- | --- | --- | --- |
| CS(=O)(=O)N1CCc2c(-c3cnc(N)nc3)nc(N3CCOCC3)nc21 | 1.64 | 1.56 | 0.95 | 0.4 | 1.13 | 0.73 | 1.06 | 1.51 | 1.15 | 0.81 |
| COc1nccc(-c2c(-c3ccc(F)cc3)ncn2C2CCC(O)CC2)n1 (stereo not given) | 1.45 | 1.05 | 0.84 | 0.44 | 0.6 | 0.09 | 0.67 | 0.39 | -0.37 | 0.65 |
| CO[C@H]1CC[C@H](N2C(=O)CNc3ncc(-c4ccc(C(C)(C)O)nc4)nc32)CC1 | -0.57 | 0.72 | 0.21 | -0.43 | 0.09 | -0.05 | -0.1 | 0.65 | -1.04 | -0.48 |
| C[C@@H](Nc1cc(F)cc(F)c1)c1cc(C(=O)N(C)C)cc2c(=O)cc(N3CCOCC3)oc12 | 0.51 | 1.18 | 1.09 | 0.24 | 0.36 | 0.08 | 0.6 | 0.37 | 0.3 | 0.78 |
| CC(C)(C)c1nc(-c2ccc(NC(=O)Nc3cccc(C(F)(F)F)c3)c3ccccc23)c2c(N)nccn12 [kira6] | 0.63 | 1.17 | 0.03 | 14.6 | 8.45 | 0.75 | 0.03 | 2.22 | 2.07 | 1.1 |
| OCCn1cc(-c2cnc3nnn(Cc4ccc5ncccc5c4)c3n2)cn1 | 0.41 | 0.74 | 0.46 | 0.3 | -0.64 | 0.28 | 0.2 | 0.45 | -0.27 | 0.49 |
| CNC(=O)c1ccccc1Sc1ccc2c(/C=C/c3ccccn3)n[nH]c2c1 [Axitinib] | 0.01 | 1.21 | 1.17 | 0.65 | -0.05 | 0.68 | 0.49 | 0.53 | 3.54 | -0.24 |
| O=C(Nc1cccnc1)c1cc(-c2ccnc(F)c2)ccc1OCc1ccccc1 | 0.33 | 0.69 | 0.86 | -0.26 | 0.85 | 0.12 | 0.46 | 2.26 | 0.34 | 0.6 |
| O=C(O)c1ccc2c(c1)nc(Nc1cccc(Cl)c1)c1ccncc12 [Silmitasertib (CX-4945)] | 2.46 | 4.93 | 1.42 | 1.39 | 0.58 | 0.36 | 0.97 | 1.24 | 2.72 | 1.95 |
| CC(C)CC(=O)Nc1n[nH]c2c1CN(C(=O)C1CCN(C)CC1)C2(C)C | 1.01 | 1.35 | 0.94 | 0.65 | 0.25 | 0.19 | 1.09 | 0.95 | 0.04 | 1.36 |
| C#Cc1cccc(Nc2ncnc3cc4c(cc23)OCCOCCOCCO4)c1 [Icotinib] | 2.43 | 0.51 | 1.16 | 0.89 | 0.11 | 0.61 | 0.45 | 1.31 | 2.16 | 1.61 |
| CC(C)n1nc(-c2ccc3oc(N)nc3c2)c2c(N)ncnc21 | 0.15 | 0.88 | 0.9 | 0.99 | 0.39 | 0.54 | 0.31 | 1.77 | 1.77 | 1.04 |
| COc1ncc(-c2cc(-c3ncc(CN4C[C@@H](C)O[C@@H](C)C4)o3)c3cn[nH]c3c2)cc1NS(C)(=O)=O | 1.25 | 1.42 | 1.12 | 0.17 | 1.4 | 0.12 | 0.69 | 0.78 | -0.2 | 0.21 |
| CCc1ccc(/C=C2/SC(=S)NC2=O)cc1 | 3.2 | 1.11 | 2.87 | 0.27 | 0.34 | 1.39 | 1.4 | 1.74 | 1.62 | 1.54 |
| O=C(NCc1cccc(O)c1)Nc1nc(-c2ccncc2)cs1 | 0.7 | 0.56 | 1.38 | -0.09 | 0.16 | 0.57 | 1.03 | 1.04 | 0.87 | 0.34 |
| CC1(C)CNc2cc(NC(=O)c3cccnc3NCc3ccncc3)ccc21 [Motesanib Diphosphate (AMG-706)] | 1.3 | 1.28 | 1.09 | 8.62 | -0.45 | 0.75 | 0.59 | 0.61 | -0.17 | 0.6 |
| FC(F)(F)c1ccc(/C=C/c2nc(COc3ccc(CCCCn4ccnn4)cc3)co2)cc1 [Mubritinib (TAK 165)] | 0.83 | 0.99 | 0.41 | 0.22 | -0.98 | 0.3 | 0.23 | 0.63 | 0.38 | 0.37 |
| C[C@]1(O)C[C@@H](c2nc(-c3ccc4ccc(-c5ccccc5)nc4c3)c3c(N)nccn32)C1 [Linsitinib (OSI-906)] | 0.52 | 1.43 | 1.07 | 2.13 | 0.12 | 0.38 | 1.27 | 0.86 | 0.29 | 0.89 |
| CC1=C(C(=O)Nc2ccc3[nH]ncc3c2)C(c2ccc(F)cc2)NC(=O)N1 (stereo not given) | 2.16 | 0.38 | 0.62 | 0.82 | 0.41 | 0.4 | -0.36 | 0.77 | 2.32 | 0.88 |
